EPAC1 antag: qHTS for Antagonist of cAMP-regulated guanine nucleotide exchange factor 3 (EPAC1): primary screen; Potency, µM (top dose mostly 115 µM), inactives show at the top dose activity change, negative = inhibition, hits mostly inhibitors; AID 720709, 2013; EPAC1 GEF assay, Rap1b-BODIPY-GDP exchange fluorescence; 360,000 tested, 0.14% active; Rap guanine nucleotide exchange factor 3 (Homo sapiens), O95398;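 further: plate controls were vehicle for no effect and positive control for full effect; nearly all actives have a fitted effect of over 50% in size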
Target sequence (O95398 whole entry, looked up): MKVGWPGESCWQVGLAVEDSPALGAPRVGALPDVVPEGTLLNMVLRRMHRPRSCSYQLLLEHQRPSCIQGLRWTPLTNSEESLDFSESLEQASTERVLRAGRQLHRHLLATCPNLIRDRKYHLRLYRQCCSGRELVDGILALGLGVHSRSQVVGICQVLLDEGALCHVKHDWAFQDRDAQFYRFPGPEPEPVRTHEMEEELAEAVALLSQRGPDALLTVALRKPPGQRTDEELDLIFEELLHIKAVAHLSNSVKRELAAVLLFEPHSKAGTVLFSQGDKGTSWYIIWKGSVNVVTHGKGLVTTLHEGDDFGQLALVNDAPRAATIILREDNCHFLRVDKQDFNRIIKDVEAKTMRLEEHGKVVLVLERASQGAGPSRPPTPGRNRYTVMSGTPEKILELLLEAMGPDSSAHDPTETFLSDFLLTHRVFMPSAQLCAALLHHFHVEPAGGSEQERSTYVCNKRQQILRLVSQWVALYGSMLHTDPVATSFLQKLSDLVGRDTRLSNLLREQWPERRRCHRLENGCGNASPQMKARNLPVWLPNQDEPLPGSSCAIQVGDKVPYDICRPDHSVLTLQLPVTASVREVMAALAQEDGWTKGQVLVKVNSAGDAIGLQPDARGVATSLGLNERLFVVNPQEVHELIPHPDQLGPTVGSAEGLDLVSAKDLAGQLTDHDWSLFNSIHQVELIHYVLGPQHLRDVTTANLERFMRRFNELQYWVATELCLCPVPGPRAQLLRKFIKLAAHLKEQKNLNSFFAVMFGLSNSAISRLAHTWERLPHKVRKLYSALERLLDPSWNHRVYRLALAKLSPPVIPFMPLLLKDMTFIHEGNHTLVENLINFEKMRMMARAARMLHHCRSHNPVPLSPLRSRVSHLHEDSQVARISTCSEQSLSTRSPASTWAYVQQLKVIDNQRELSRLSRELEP
BRCA1 expr up: qHTS Assay to Identify Small Molecule Activators of BRCA1 Expression. 380,000 tested, 1.1% active. MCF7-BRCA1-FFLuc reporter, luminescence, 48 h; response scale: scaled: vehicle 0%, 10 µM genistein 100%. Potency, µM (top dose mostly 46.1 µM), for inactives: at the highest dose activation, most hits filed as activators. AID 624202, 2012; further: nearly all actives have a fitted effect of over 80% in size
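48 h compound treatment of MCF7-BRCA1-FFLuc cells (phenol-red free MEM, 37 °C), then 15 min with luciferase substrate and luminescence imaging.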
EPAC2 agonist: qHTS for Agonist of cAMP-regulated guanine nucleotide exchange factor 4 (EPAC2): primary screen; EPAC2 activation, biochemical qHTS; response scale: 100% = 6.5 mM cAMP response; Potency, µM (titrated, usually from 154 µM), inactives show at the top dose activation, usual class: activators; Rap guanine nucleotide exchange factor 4 (Homo sapiens), Q8WZA2; 360,000 tested, 0.079% active; further: nearly all actives have a fitted effect of over 50% in size
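Setup: EPAC2 100 nM, labeled Rap1B complex 250 nM, free GDP 50 uM. Compound titrations pinned in, brief spin, 5 min room temperature incubation. Kinetic fluorescence read over 30 min, normalized to 6.5 mM cAMP.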
USP1-UAF1 inh: Inhibitors of USP1/UAF1: Primary Screen | recombinant USP1/UAF1, Ub-Rhodamine cleavage fluorescence | Potency, µM (doses to about 57.1 µM), without a hit: at the highest dose activity change, negative = inhibition, actives largely listed as inhibitors | 390,000 tested, 0.23% active; further: on the % scale 0 is the no-effect control and ±100 the full control effect; nearly all actives have a fitted effect of over 60% in size
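Step one: compound is pinned into 1nM USP1/UAF1 in HEPES pH 7.8 buffer with TCEP. Step two: 15 min room-temperature incubation. Step three: Ub-Rho (150nM final) starts cleavage, tracked by fluorescence over six one-minute reads.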
EPAC1 agonist: qHTS for Agonist of cAMP-regulated guanine nucleotide exchange factor 3 (EPAC1): primary screen; Rap guanine nucleotide exchange factor 3 (Homo sapiens), O95398; EPAC1 agonist qHTS, biochemical assay; response scale: 100% = response to 6.5 mM cAMP; Potency, µM (titrated, usually from 154 µM), inactives show top-dose activation, most hits filed as activators; 360,000 tested, 0.073% active; AID 720707, 2013; further: nearly all actives have a fitted effect of over 60% in size
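Compounds were pinned as a concentration titration into mixtures of EPAC1 (100 nM), BODIPY-GDP-loaded Rap1B (250 nM) and GDP (50 uM). After 5 min at room temperature, fluorescence was followed for 30 min; activity was scaled to 6.5 mM cAMP.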
EPAC2 antag: qHTS for Antagonist of cAMP-regulated guanine nucleotide exchange factor 2 (EPAC2): primary screen; Potency, µM (series often up to 114 µM), inactives show at the highest dose activity, negative = inhibition, hits mostly inhibitors; Rap guanine nucleotide exchange factor 4 (Homo sapiens), Q8WZA2; EPAC2 GEF exchange of Rap1B-BODIPY-GDP, fluorescence; 360,000 tested, 0.18% active; further: on the % scale 0 is the no-effect control and ±100 the full control effect; nearly all actives have a fitted effect of over 45% in size
An asterisk follows results filed as active; i = inactive; ? = inconclusive; / = no result given; [ ] = another dose, or the depositor's remark. The list is not random: actives were taken first. Their share in the collection is about 1.4%. The call rests on the fitted dose curve; in most records, active means well fitted curve in the direction sought with a large enough effect; inconclusive means small, poorly fitted or top-dose-only effect, or another doubt; inactive means no such curve, though single readings can be large; an effect the other way counts as inactive or inconclusive. Potency means the concentration at half of the fitted maximal effect.

SMILES | EPAC1 antag | BRCA1 expr up | EPAC2 agonist | USP1-UAF1 inh | EPAC1 agonist | EPAC2 antag
COc1ccc(-n2c(C)cc(/C=C3\SC(=O)NC3=O)c2C)cc1 | ? | 11.2µM* | 2.3% | -8.9% | -11.9% | -1.0%
CN(C)c1ccc(CC2CCc3ccccc32)cc1 (stereo not given) | / | 35.3% | / | / | / | /
O=C1[C@@H]2Cc3c([nH]c4ccccc34)C(c3ccc([N+](=O)[O-])cc3)N2C(=O)CN1C1CC1 (stereo not given in full) | -26.8% | -13.6% | 9.4% | -13.0% | 7.2% | -2.9%
CCN=c1scc(C)n1/N=C/c1cc(Br)c(O)c(Br)c1 | ? | -5.2% | -1.9% | -24.5% | -4.9% | -14.1%
O=C(CSc1ccccn1)Nc1ccc2c(c1)OCO2 | -3.4% | 71.6% | -3.3% | -13.4% | 1.8% | 1.2%
Cc1ccc(O)c(N=Cc2cc(Cc3ccccc3)cc([N+](=O)[O-])c2O)c1 | ? | -79.3% | 12.7% | 25.1µM* | 16.6% | ?
CCN1CCN(c2oc(/C=C/c3ccc(OC)c(OC)c3)nc2C#N)CC1 | / | / | / | -13.1% | / | /
COc1ccc(OC)c(S(=O)(=O)NCc2cc(-c3ccccc3)no2)c1 | -11.4% | -8.0% | -5.1% | -17.2% | 3.2% | -4.9%
Cc1ccc(/C=C/C(=O)Nc2ncc(C)s2)o1 | -11.4% | 3.16µM* | 8.9% | -3.2% | 1.4% | 0.7%
O=[N+]([O-])/C=C/c1cn(Cc2ccc(Cl)cc2)c2ccccc12 | -11.9% | -78.5% | 100µM* | ? | ? | 21.6%
O=C1S/C(=C\c2cccs2)C(=O)N1c1ccc(O)cc1 | -25.7% | 11.2µM* | 3.8% | -20.4% | 9.3% | 0.0%
Cc1nc2cc(NC(=O)c3ccco3)ccc2n1C | -8.8% | -10.6% | 4.0% | -16.0% | -8.3% | 13.3%
CC1CCc2c(sc3nnn(CC(=O)Nc4ccccc4Cl)c(=O)c23)C1 (stereo not given) | / | / | / | -18.8% | / | /
Cc1nc(-c2ccc3c(c2)OCCCO3)cs1 | 1.7% | 2.51µM* | 7.0% | 5.0% | 2.6% | 0.0%
CC1CCC2(CC1)Nc1ccccc1C(=O)N2c1ccccc1 (stereo not given) | -9.2% | ? | 5.6% | -16.0% | 11.9% | -0.4%
O=C(NCc1cccc(C(F)(F)F)c1)C1C(=O)Nc2ccccc2C(=O)N1C1CCCC1 (stereo not given) | -23.7% | / | 1.1% | / | -6.4% | -5.7%
CC(=O)Nc1ccc(C=NNc2ccc(S(=O)(=O)Nc3ccccc3C(=O)O)cc2[N+](=O)[O-])cc1 | 79.4µM* | -15.0% | 3.7% | -14.3% | 1.1% | 50.1µM*
COc1ccc(-n2c(SCC(=O)Nc3nccs3)nc3sc4c(c3c2=O)CCN(C)C4)cc1 | 20.1% | -21.9% | 12.1% | -25.8% | 3.7% | 13.4%
O=c1[nH]c(COc2ccc(Br)cc2Cl)nc2ccccc12 | -8.4% | 3.98µM* | -0.9% | -8.9% | -14.5% | 3.5%
O=C(COC(=O)C1CC1)Nc1ccccc1Sc1ccccc1 | -11.5% | -7.5% | 13.6% | -4.7% | 11.4% | 56.2µM*
COc1cccc(-c2nnc(SCC(=O)N3CCOCC3)o2)c1 | 16.6% | 12.6µM* | 9.0% | -18.4% | 5.1% | 11.3%
CCOC(=O)C(CC)Sc1c(CC)cnc2c1c(=O)n(C)c(=O)n2C (stereo not given) | / | / | / | -18.5% | / | /
CC1(C(=O)NS(=O)(=O)c2ccc(Cl)cc2)CCN1C(=O)C1(c2ccc(Cl)cc2)CCC1 (stereo not given) | -30.0% | -1.3% | 8.4% | / | -10.4% | ?
O=C1CC2C(CC(OC(=O)c3ccc(-c4ccccc4)cc3)C2CO)O1 (stereo not given) | -0.3% | ? | -20.0% | -16.7% | 7.1% | -5.2%
c1ccc(Sc2ncnc3c2oc2ccccc23)nc1 | 6.3% | 11.2µM* | 1.3% | -23.9% | -3.5% | 6.1%
SMILES | EPAC1 antag | BRCA1 expr up | EPAC2 agonist | USP1-UAF1 inh | EPAC1 agonist | EPAC2 antag
CCCCn1c(N)c(N(CC(C)C)C(=O)C2CCN(S(=O)(=O)c3ccccc3)CC2)c(=O)[nH]c1=O | -0.9% | 19.7% | 1.0% | -20.2% | -2.2% | 25.7%
CN(CCc1cnn(C)c1)C(=O)CCc1nnc(CCCc2ccccc2)o1 | 16.8% | 40.5% | 5.8% | 0.3% | 5.2% | 1.6%
N/C(=N\OC(=O)COc1ccccc1)c1ccccn1 | 0.8% | 12.6µM* | 11.4% | -7.4% | 13.1% | 9.1%[57.1 µM]
COC(=O)[C@@H](Cc1c[nH]c2ccccc12)NC(=O)c1ccc2c(c1)OCO2 | 1.5% | 3.55µM* | 7.5% | -20.4% | -9.2% | -3.8%
Cc1ccc(NC(=O)/C=C/c2ccc3c(c2)OCO3)nc1 | -1.3% | 1.58µM* | 4.1% | -13.2% | 4.0% | -2.4%
C1=C(CCNc2ncnc3nc[nH]c23)CCCC1 | 2.4% | 6.31µM* | 4.6% | -11.9% | -6.9% | -5.2%
CC1CCCN(C(=O)CSc2nc3ccccc3o2)C1 (stereo not given) | 2.5% | 8.91µM* | 4.2% | -19.8% | -0.3% | 10.9%
COc1cccc(NC(=O)CN(C)C(=O)CNC(=O)c2sc3ccccc3c2Cl)c1 | -10.7% | ? | -1.3% | -10.1% | -10.2% | 4.5%
COc1ccc(CNc2nc3nc(C)c(Cl)c(C)n3n2)cc1 | 1.4% | ? | -3.1% | -10.2% | 1.8% | 1.7%
Cc1ccc2nc(/C(C#N)=C/c3ccc(-c4cccc(Cl)c4)o3)[nH]c2c1 | / | / | / | -28.6% | / | /
Cc1ccc(C(=O)N/C(=C\c2cccs2)C(=O)N2CCOCC2)cc1C | -7.3% | -6.9% | 4.1% | -17.6% | 3.0% | -1.8%
O=C(NCC(c1cccnc1)N1CCc2ccccc2C1)C(=O)Nc1ccc(F)cc1F (stereo not given) | / | / | / | -1.6% | / | /
COc1cccc(C(=O)NNC(=S)NC2CCCCC2)c1 | 50.1µM* | 51.5% | -1.3% | -9.4% | i | 9.0%

Screening data: PubChem BioAssay, National Center for Advancing Translational Sciences (NCATS)
